Pf Dd2 growth = blocks in vitro growth of P. falciparum Dd2; P. falciparum Dd2 growth, SYBR Green, 72 h; Potency, µM (series often up to 28.9 µM), without a hit: top-dose activity, negative = inhibition, hits mostly inhibitors; 120,000 compounds, 4.3% hits; active = well fitted inhibition curve with a large enough effect;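 note: plate controls were DMSO vehicle for no effect and reference drug for full effect; nearly all actives have a fitted effect of over 65% in size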
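Infected erythrocytes (Dd2, 0.3% parasitemia, 2.5% hematocrit final) are added to compound in RPMI-1640/Albumax II medium, grown 72 h at 37C in low oxygen, then lysed with saponin/Triton-X containing SYBR Green and read by fluorescence.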
Numbers without * were called inactive; [ ] = another dose, or the depositor's remark. This excerpt belongs to a sample that is enriched for hits. Potency is the fitted concentration of half-maximal effect.

Results for Cc1ccc(C)c(CN2CCC(CNC(=O)c3cc4ccc5cccnc5c4[nH]3)CC2)c1 ?
Pf Dd2 growth: 2.8µM*

What do the screens show for `Cc1ncsc1CN1CCC2(CC1)CN(C1CCC1)CC2CO` (stereo unspecified)?
Pf Dd2 growth: -11%

How did CC1=C[C@@H](CO)[C@H](C(C)C)C[C@H]1CC(=O)N1CCN(CCO)CC1 do in these assays?
Pf Dd2 growth: inactive

How did O=C1Nc2ccc(Br)cc2C(=O)N2CCN(C(=O)c3cccc(F)c3)C[C@H]12 do in these assays?
Pf Dd2 growth: -18%[44.1 µM]

Results for COc1ccc(C(CNC(=O)COc2cc(C)cc(C)c2)N2CCCCC2)cc1 (stereo unspecified) ?
Pf Dd2 growth: inactive

Results for Cc1cc2ncc(C(=O)NC3CC3)cn2n1 ?
Pf Dd2 growth: 11%[44.1 µM]

What do the screens show for `Cc1cccc(Cn2nnc3c(=O)[nH]c(C4CCCN(C(=O)c5ccc(C(C)(C)C)cc5)C4)nc32)c1` (stereo unspecified)?
Pf Dd2 growth: 1µM*

What do the screens show for `CCN(CC)c1ncccc1CNC(=O)C1CCOC1` (stereo unspecified)?
Pf Dd2 growth: inactive

What do the screens show for `COc1cc2c(cc1OC)C(COc1ccc(C(C)C)cc1)N(C(=O)COc1ccccc1)CC2` (stereo unspecified)?
Pf Dd2 growth: 11µM*

Results for Cn1cc(S(=O)(=O)c2ccccc2)c(=O)c2cc(F)c(N3CCCC3)cc21 ?
Pf Dd2 growth: -16%

What do the screens show for `COc1ccc(Cn2c(C(=O)O)c(CNCc3ccco3)c3ccc(C)cc32)cc1`?
Pf Dd2 growth: inactive

Results for CCC1=C(C(=O)OC)C(c2ccccc2)N2C(CC(=O)N(C)Cc3ccccc3)=CSC2=N1 (stereo unspecified) ?
Pf Dd2 growth: -24%

How did Cc1cnc(NC(=O)c2ccc3c(c2)OCCN(Cc2ncccn2)C3)s1 do in these assays?
Pf Dd2 growth: inactive

How did COc1ccc(Cl)cc1NS(=O)(=O)c1cc(Br)cc2c1N(C(=O)C1CC1)CC2 do in these assays?
Pf Dd2 growth: 11%

What do the screens show for `CS(=O)(=O)Nc1ccc([C@H]2OCC(=O)N[C@@H]2CO)cc1`?
Pf Dd2 growth: inactive

How did Cc1cn2nc(C(=O)N3CCC(NC(=O)c4ccccc4Cl)CC3)cc2c(=O)[nH]1 do in these assays?
Pf Dd2 growth: 31%

What do the screens show for `CC(C)(CC(=O)O)CC(=O)N1CCN2C(=O)N(Cc3ccccc3)C(=O)[C@H]2C1`?
Pf Dd2 growth: -10%[44.1 µM]

What do the screens show for `Cc1ncccc1C(=O)N1CCC(N2C(=O)C3(CCCC3)C2c2ccccc2)CC1` (stereo unspecified)?
Pf Dd2 growth: inactive

What do the screens show for `CCCn1cnnc1-c1nc2c([nH]1)CC(c1ccccc1OC)CNC2=O` (stereo unspecified)?
Pf Dd2 growth: -10%

Results for CC1(C(=O)Nc2ccc(F)cc2)CN(Cc2ccccc2)Cc2ccc(N3CCOCC3)nc21 (stereo unspecified) ?
Pf Dd2 growth: 6.3µM*

Results for c1ccc(CNc2nc3ccccc3c3nc(-c4ccccc4)nn23)cc1 ?
Pf Dd2 growth: 8.9µM*

How did COCCOCC(=O)N1CCC(C(=O)N2CCCCCCNC(=O)CC2)CC1 do in these assays?
Pf Dd2 growth: 9%

Results for O=C(CNC(=O)c1cnccn1)NC1CCCc2c1[nH]c1ccc(Cl)cc21 (stereo unspecified) ?
Pf Dd2 growth: -6%

How did Cc1cccc(NC(=O)Cn2c(N3CCc4ccccc4C3)nc(C)cc2=O)c1 do in these assays?
Pf Dd2 growth: -25%

How did CCOc1ccc(C2Cn3nnc(-c4nc(-c5ccc(OC)c(F)c5)no4)c3CO2)cc1 (stereo unspecified) do in these assays?
Pf Dd2 growth: inactive

How did Cc1c(Cl)c(C(=O)N2CCn3nc(Cc4ccccc4)cc3C2)nn1C do in these assays?
Pf Dd2 growth: -13%

How did COc1ccc2oc(CNC(=O)c3cc(CC(C)C)nn3C)nc2c1 do in these assays?
Pf Dd2 growth: -5%

Results for Cc1cccc(NC(=O)Cn2ccn3nc4c(c3c2=O)CCCCC4)c1C ?
Pf Dd2 growth: inactive

How did COc1ccc(C(=O)N2C[C@@H]3C[C@H](C2)c2ccc(-c4ccc5ccccc5c4)c(=O)n2C3)cc1 do in these assays?
Pf Dd2 growth: 9%

How did CCCN1CCC2(CCN(C(=O)c3ccc(C)cc3)CC2)Oc2ccccc21 do in these assays?
Pf Dd2 growth: -2%

Results for Cn1ccnc1CN1C(=O)CO[C@H]2CN(C(=O)NCc3ccccc3)C[C@H]21 ?
Pf Dd2 growth: 46%[44.1 µM]

Results for C[C@@H]1C(=O)O[C@H]2[C@H]1CC[C@@]1(C)Cc3sc(NS(=O)(=O)c4ccc(F)cc4)nc3[C@@H](C)[C@H]21 ?
Pf Dd2 growth: inactive

How did O=C(Cn1c(=O)n(Cc2ccc(C(=O)NCc3ccccc3Cl)cc2)c(=O)c2ccccc21)Nc1ccc(F)cc1 do in these assays?
Pf Dd2 growth: -26%

Results for COc1ccc(-n2c(-c3ccc(C)cc3)cc3c2CC(C)(C)CC3=O)c(OC)c1 ?
Pf Dd2 growth: 13µM*
